Test results taken from PubChem BioAssay (NCATS).
Results filed as inconclusive are left out. The source made the active and inactive calls. Unless noted, the call rests on the fitted dose curve; in most records, active means well fitted curve in the direction sought with a large enough effect; inconclusive means small, poorly fitted or top-dose-only effect, or another doubt; inactive means no such curve, though single readings can be large; an effect the other way counts as inactive or inconclusive.

Legend:
[1] = target: Lysosomal acid glucosylceramidase (Homo sapiens) (UniProt P04062); experiment: Glucocerebrosidase-p2 (AID 348; in the data active means potency below about 10 µM; further: potency means the concentration at half of the fitted maximal effect); conditions: purified GBA, blue fluorogenic substrate, 40 min
Summary of the method: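 Normal human glucocerebrosidase (0.2 nM) with blue fluorogenic substrate (80 uM final) in citrate/phosphate pH 5.9 with 10mM sodium taurocholate, 0.01% tween-20; 40 min RT, NaOH/glycine stop; fluorescence Ex 365/Em 440; AC50 from a titration from 0.6 nM upwards.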

[2] = AP1 Signaling Pathway (AID 357; active means well fitted curve in either direction with a large enough effect, not every such curve was filed as active;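 further: ME-180 reporter cells stimulated with EGF at its EC50 level; on the % scale 0 is the no-effect control and ±100 the full control effect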); conditions: ME-180 AP-1-bla reporter, EGF-induced, beta-lactamase ratio, 5 h; at 7.69 µM (top of the series) unless noted
Summary of the method: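 AP-1-bla ME-180 cells, Opti-MEM + 0.5% dialyzed FBS, plated overnight 37 °C. Cpd titration + EC50 EGF, 5 h 37 °C. CCF4 2.5 h RT; ex 405, em 460/530 ratio → %activity, AC50.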

[3] = target: Cytochrome P450 1A2 (Homo sapiens) (UniProt P05177); experiment: p450-cyp1a2 (AID 410; calls by dose curve; further: potency means the concentration at half of the fitted maximal effect;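 on activity change, negative = inhibition: -100% = full effect of reference inhibitor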); conditions: recombinant CYP1A2, luciferin-ME demethylation, luminescence; series mostly up to 57 µM
Summary of the method: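 Read-out is luminescence from luciferin produced by CYP1A2 demethylation of Luciferin-ME (100uM, at Km). Detection reagent stopped the 60 min NADPH-dependent reaction; signals were normalized to 57 uM furafylline.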

[4] = NFAT Signaling Pathway (AID 444; active means well fitted curve in either direction with a large enough effect, not every such curve was filed as active;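 further: carbachol stimulus at about its EC50 of 1 µM final; on the % scale 0 is the no-effect control and ±100 the full control effect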); conditions: Jurkat NFAT-bla M1, carbachol, beta-lactamase ratio, 5 h; at 7.69 µM (top of the series) unless noted
Summary of the method: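 Jurkat cells carrying an NFAT-driven β-lactamase reporter and co-transfected muscarinic M1 receptor were treated with compound plus carbachol (1 uM final, an EC50 level) for 5 h at 37 °C. CCF4 loading followed for 1 h at RT; 460/530 nm ratio gave %activity.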

[5] = Stat Signaling Pathway (AID 446; active means well fitted curve in either direction with a large enough effect, not every such curve was filed as active;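 further: ME-180 cervical cancer cells given 40 pM IL-6 alongside compound; SIE-controlled beta-lactamase reporter measured as 460/530 nm FRET emission ratio; on the % scale 0 is the no-effect control and ±100 the full control effect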); conditions: ME-180 SIE beta-lactamase reporter, IL-6 stimulated, 5 h; series mostly up to 7.69 µM
Summary of the method: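 Compound effects on IL-6-induced STAT reporter activity were measured in ME-180 cells. After overnight culture, cells were co-treated with 40 pM IL-6 for 5 hrs before beta-lactamase substrate loading at room temperature.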

[6] = target: Glucocorticoid receptor (Homo sapiens) (UniProt P04150); experiment: GR-GFP Redistribution (AID 450;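 active means compounds whose dose series gives a full or clear partial fitted curve of increased nuclear translocation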; further: potency means the concentration at half of the fitted maximal effect); conditions: U2OS GR-GFP nuclear translocation, laser cytometry, 2 h
[7] = target: Glucocorticoid receptor (Homo sapiens) (UniProt P04150); experiment: GR-EFC Redistribution (AID 451; calls by dose curve; further: potency means the concentration at half of the fitted maximal effect); conditions: CHO-K1 GR-EFC translocation, beta-gal luminescence, 2 h
Summary of the method: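 CHO-K1 cells stably expressing nuclear-localized β-gal enzyme acceptor and GR fused C-terminally to the enzyme donor fragment; ligand-driven nuclear translocation restores β-gal by complementation. Compounds titrated up to 46 uM final, 2 h at 37 °C; luminescence read.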

[8] = target: Mitogen-activated protein kinase 10 (Mus musculus) (UniProt Q61831); experiment: JNK3 AlphaScreen Assay (AID 530; active means well fitted curve in either direction with a large enough effect, not every such curve was filed as active;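 further: kinase came from lysate of stimulated human HepG2 cells; signal reports phosphorylation of biotinylated GST-cJun 1-79 at Ser73 with 10 µM ATP; on the % scale 0 is the no-effect control and ±100 the full control effect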); conditions: JNK3 lysate, c-Jun phosphorylation; series mostly up to 57.1 µM
Summary of the method: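 Biotinylated GST-cJun(1-79) served as substrate for JNK3 in HepG2 lysates stimulated with IL-1beta and TNF-alpha. ATP was 10 uM final, pH 7.6. Ser73 phosphorylation was quantified by AlphaScreen (680 nm excitation).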

[9] = target: Dual specificity protein kinase CLK4 (Homo sapiens) (UniProt Q9HAZ1); experiment: qHTS Assay for Inhibitors of CDC-like Kinase 4 (Kinase-Glo Assay) (AID 1770); conditions: recombinant Clk4, Kinase-Glo ATP depletion luminescence; series mostly up to 66.7 µM; further: nearly all actives have a fitted effect of over 65% in size; further: potency means the concentration at half of the fitted maximal effect
Summary of the method: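 Inhibition was judged from remaining ATP, measured by Ultra-Glo luciferase bioluminescence after Clk4 (25 nM) had acted on RS peptide at 1 uM ATP for 4.5 hours, room temperature.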

[10] = target: Dual specificity protein kinase CLK4 (Homo sapiens) (UniProt Q9HAZ1); experiment: qHTS Assay for Inhibitors of CDC-like Kinase 4 (ADP-Glo Assay) (AID 1771); conditions: recombinant CLK4, ADP-Glo luminescence; series mostly up to 80 µM; further: nearly all actives have a fitted effect of over 70% in size; further: potency means the concentration at half of the fitted maximal effect
Summary of the method: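 In this ADP-Glo format, 1 uM ATP and 100 uM RS peptide served as substrates for 25 nM Clk4 in Mg2+/EGTA/DTT/Triton buffer; reactions ran 1 hr at room temperature before luminescent ADP quantification.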

[11] = target: 3',5'-cyclic-AMP phosphodiesterase 4B (Homo sapiens) (UniProt Q07343); experiment: qHTS Assay for Inhibitors of PDE-IV (AID 607; active means well fitted activation curve with a large enough effect in the main read-out, with a control signal flat, not every such curve was filed as active; further: % of control where 0% means no effect); conditions: HEK293 ACTOne CNG channel cells, membrane potential fluorescence; series mostly up to 22.9 µM
Summary of the method: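 ACTOne HEK293 cells carry a modified cAMP-gated CNG channel and express endogenous PDE4; plated 1000 cells/well, compounds up to 22.9 uM final. Membrane-potential dye fluorescence (ex 535/em 590) was read; parental cells received 10 uM forskolin + 100 uM RO 20-1724.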

[12] = target: Dual specificity protein kinase CLK4 (Homo sapiens) (UniProt Q9HAZ1); experiment: qHTS Assay for Inhibitors of CDC-like Kinase 4 (ADP-FP Assay) (AID 1795); conditions: Transcreener ADP fluorescence polarization; series mostly up to 50 µM;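 further: recombinant human CLK4 phosphorylating RS repeat peptide at 1 µM ATP; on the % scale 0 is the no-effect control and ±100 the full control effect; nearly all actives have a fitted effect of over 60% in size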
Summary of the method: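 Inhibition of ADP formation by 6.25 nM Clk4 is measured using 1 uM ATP and 100 uM RS repeat peptide over one hour. Produced ADP displaces a fluorescent tracer from antibody, lowering polarization.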

[13] = target: Ubiquitin carboxyl-terminal hydrolase 1 (Homo sapiens) (UniProt O94782); experiment: Inhibitors of USP1/UAF1: Pilot qHTS (AID 504865); conditions: purified USP1/UAF1, Ub-rhodamine cleavage fluorescence; series mostly up to 54.9 µM;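 further: rhodamine fluorescence freed from ubiquitin-rhodamine substrate followed over time; top concentration of the series differs between compounds; on the % scale 0 is the no-effect control and ±100 the full control effect; nearly all actives have a fitted effect of over 35% in size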
Summary of the method: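 Kinetic fluorescence assay: 1nM USP1/UAF1, 15 min compound preincubation, then 150nM Ub-Rho; 480/540 nm.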

[14] = target: Cytochrome P450 3A4 (Homo sapiens) (UniProt P08684); experiment: qHTS Assay for Activators of Cytochrome P450 3A4 (AID 885); conditions: recombinant CYP3A4, Luciferin-PPXE luminescence, 60 min; series mostly up to 57.1 µM; further: nearly all actives have a fitted effect of over 65% in size
Summary of the method: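 CYP3A4 activity: Luciferin-PPXE O-dealkylation, 25uM substrate, 200mM KPO4, RT throughout. Read-out is luciferase luminescence; higher values reflect activation.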

[15] = target: Cytochrome P450 2C19 (Homo sapiens) (UniProt P33261); experiment: qHTS Assay for Inhibitors and Substrates of Cytochrome P450 2C19 (AID 899); conditions: recombinant CYP2C19, luciferin-H EGE luminescence; series mostly up to 57.1 µM; further: potency means the concentration at half of the fitted maximal effect; nearly all actives have a fitted effect of over 60% in size
Summary of the method: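 Human CYP2C19 (5nM) with Luciferin-H EGE at 10uM (its KM) in 50mM KPO4 was preincubated with compound for 10 min at 37C. NADPH regeneration started a 60 min 37C reaction. Luciferin was read by luminescence, normalized to 57uM ketoconazole.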

[16] = target: Cytochrome P450 2C9 (Homo sapiens) (UniProt P11712); experiment: qHTS Assay for Inhibitors and Substrates of Cytochrome P450 2C9 (AID 883); conditions: recombinant CYP2C9, luciferin-H luminescence, 60 min; series mostly up to 57.1 µM; further: on the % scale 0 is the no-effect control and ±100 the full control effect; nearly all actives have a fitted effect of over 60% in size
Summary of the method: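 Human CYP2C9 (10nM) hydroxylated Luciferin-H (100uM, at its KM) to luciferin in 25mM KPO4. Compound was preincubated 10 min at 37C, then NADPH regeneration started a 60 min reaction at 37C. Luminescence was read after detection reagent, normalized to 57uM sulphaphenazole.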

[17] = target: Cytochrome P450 3A4 (Homo sapiens) (UniProt P08684); experiment: qHTS Assay for Inhibitors and Substrates of Cytochrome P450 3A4 (AID 884); conditions: recombinant CYP3A4, Luciferin-PPXE luminescence; series mostly up to 57.1 µM; further: nearly all actives have a fitted effect of over 50% in size; further: potency means the concentration at half of the fitted maximal effect
Summary of the method: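 Luminescent readout of luciferin produced by CYP3A4 (20 nM) dealkylation of Luciferin-PPXE, 25 uM (its KM). NADPH-driven reaction ran 60 min at RT after 10 min compound preincubation; data scaled to 57 uM ketoconazole as 100% inhibition.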

[18] = qHTS Assay for Identification of Small Molecule Agonists for Hypoxia Response Element Signaling Pathway (AID 914; active means well fitted activation curve with a large enough effect in the signal ratio, with a control signal flat, not every such curve was filed as active; the % refers to the signal ratio; further: potency means the concentration at half of the fitted maximal effect); conditions: ME-180 (cervical carcinoma) HRE-bla reporter, beta-lactamase ratio, CoCl2, 17 h; activation: active compounds read high
Summary of the method: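 AC50 values come from titration-series %Activity, taken as the 460/530nm ratio of CCF4 fluorescence (excitation 405nm). CellSensor HRE-bla ME-180 cells were treated 17 hours at 37 C with compound plus an EC50 level of CoCl2.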

Chain of Cytochrome P450 1A2 (Homo sapiens) (P05177 whole entry, looked up): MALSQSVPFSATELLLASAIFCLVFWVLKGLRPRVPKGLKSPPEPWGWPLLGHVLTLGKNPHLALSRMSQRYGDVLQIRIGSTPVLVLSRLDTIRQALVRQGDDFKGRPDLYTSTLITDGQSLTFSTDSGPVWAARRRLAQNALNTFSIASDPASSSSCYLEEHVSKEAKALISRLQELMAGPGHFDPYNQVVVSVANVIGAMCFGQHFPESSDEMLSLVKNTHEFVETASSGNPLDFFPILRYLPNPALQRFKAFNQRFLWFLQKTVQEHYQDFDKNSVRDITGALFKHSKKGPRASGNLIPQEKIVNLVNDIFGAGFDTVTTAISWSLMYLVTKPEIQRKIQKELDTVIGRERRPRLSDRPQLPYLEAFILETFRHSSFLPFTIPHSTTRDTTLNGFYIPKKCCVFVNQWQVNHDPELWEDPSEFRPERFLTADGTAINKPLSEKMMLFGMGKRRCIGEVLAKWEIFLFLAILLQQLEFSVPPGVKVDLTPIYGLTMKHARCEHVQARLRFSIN
Chain of Lysosomal acid glucosylceramidase (Homo sapiens) (P04062 whole entry, looked up): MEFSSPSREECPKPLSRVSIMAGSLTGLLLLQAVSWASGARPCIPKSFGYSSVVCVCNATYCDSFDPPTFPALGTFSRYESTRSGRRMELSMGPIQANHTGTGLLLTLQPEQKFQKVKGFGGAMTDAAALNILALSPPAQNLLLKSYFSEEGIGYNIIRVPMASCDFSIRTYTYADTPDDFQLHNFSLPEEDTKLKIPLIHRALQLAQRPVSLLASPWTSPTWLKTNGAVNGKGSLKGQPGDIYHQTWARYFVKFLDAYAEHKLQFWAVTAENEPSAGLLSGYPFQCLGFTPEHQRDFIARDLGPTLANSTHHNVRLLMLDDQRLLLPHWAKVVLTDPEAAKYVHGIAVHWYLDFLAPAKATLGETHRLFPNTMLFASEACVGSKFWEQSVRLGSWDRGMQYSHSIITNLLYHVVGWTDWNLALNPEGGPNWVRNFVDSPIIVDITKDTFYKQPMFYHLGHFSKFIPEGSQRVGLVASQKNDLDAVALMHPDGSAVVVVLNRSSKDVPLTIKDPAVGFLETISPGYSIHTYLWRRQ
Chain of Cytochrome P450 3A4 (Homo sapiens) (P08684 whole entry, looked up): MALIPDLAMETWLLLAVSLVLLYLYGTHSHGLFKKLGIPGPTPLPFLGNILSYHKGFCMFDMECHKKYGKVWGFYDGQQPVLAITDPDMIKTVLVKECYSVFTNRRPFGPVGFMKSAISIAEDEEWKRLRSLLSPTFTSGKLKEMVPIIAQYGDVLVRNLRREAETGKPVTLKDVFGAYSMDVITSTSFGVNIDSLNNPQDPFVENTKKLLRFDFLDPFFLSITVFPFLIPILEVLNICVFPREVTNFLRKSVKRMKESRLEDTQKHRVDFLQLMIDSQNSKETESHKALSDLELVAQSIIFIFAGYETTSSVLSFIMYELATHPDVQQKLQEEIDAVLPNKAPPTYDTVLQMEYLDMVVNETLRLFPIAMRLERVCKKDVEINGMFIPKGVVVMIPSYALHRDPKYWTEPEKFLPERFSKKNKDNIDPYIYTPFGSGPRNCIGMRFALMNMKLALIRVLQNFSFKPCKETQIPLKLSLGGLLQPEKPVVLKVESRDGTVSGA
Chain of Ubiquitin carboxyl-terminal hydrolase 1 (Homo sapiens) (O94782 whole entry, looked up): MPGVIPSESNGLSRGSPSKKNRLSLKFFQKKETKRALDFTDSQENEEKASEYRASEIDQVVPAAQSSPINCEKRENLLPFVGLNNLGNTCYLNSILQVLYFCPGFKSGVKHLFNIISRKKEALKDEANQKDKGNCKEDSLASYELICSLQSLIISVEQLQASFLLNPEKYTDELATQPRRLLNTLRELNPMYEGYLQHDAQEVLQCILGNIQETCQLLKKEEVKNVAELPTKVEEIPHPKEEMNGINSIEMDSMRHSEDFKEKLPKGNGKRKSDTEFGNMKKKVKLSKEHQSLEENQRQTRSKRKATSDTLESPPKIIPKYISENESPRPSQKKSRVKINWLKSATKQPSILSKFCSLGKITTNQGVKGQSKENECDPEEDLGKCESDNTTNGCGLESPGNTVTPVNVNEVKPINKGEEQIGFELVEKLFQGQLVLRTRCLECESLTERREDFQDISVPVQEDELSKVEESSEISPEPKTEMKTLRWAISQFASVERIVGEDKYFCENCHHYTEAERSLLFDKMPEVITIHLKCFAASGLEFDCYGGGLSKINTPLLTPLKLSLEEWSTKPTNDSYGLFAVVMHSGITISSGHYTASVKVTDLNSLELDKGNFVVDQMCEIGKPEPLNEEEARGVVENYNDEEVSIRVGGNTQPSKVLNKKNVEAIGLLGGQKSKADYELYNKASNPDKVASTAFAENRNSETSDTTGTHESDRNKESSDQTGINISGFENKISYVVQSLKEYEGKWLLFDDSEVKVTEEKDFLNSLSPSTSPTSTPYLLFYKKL
Chain of Glucocorticoid receptor (Homo sapiens) (P04150 whole entry, looked up, the tested form may be a part): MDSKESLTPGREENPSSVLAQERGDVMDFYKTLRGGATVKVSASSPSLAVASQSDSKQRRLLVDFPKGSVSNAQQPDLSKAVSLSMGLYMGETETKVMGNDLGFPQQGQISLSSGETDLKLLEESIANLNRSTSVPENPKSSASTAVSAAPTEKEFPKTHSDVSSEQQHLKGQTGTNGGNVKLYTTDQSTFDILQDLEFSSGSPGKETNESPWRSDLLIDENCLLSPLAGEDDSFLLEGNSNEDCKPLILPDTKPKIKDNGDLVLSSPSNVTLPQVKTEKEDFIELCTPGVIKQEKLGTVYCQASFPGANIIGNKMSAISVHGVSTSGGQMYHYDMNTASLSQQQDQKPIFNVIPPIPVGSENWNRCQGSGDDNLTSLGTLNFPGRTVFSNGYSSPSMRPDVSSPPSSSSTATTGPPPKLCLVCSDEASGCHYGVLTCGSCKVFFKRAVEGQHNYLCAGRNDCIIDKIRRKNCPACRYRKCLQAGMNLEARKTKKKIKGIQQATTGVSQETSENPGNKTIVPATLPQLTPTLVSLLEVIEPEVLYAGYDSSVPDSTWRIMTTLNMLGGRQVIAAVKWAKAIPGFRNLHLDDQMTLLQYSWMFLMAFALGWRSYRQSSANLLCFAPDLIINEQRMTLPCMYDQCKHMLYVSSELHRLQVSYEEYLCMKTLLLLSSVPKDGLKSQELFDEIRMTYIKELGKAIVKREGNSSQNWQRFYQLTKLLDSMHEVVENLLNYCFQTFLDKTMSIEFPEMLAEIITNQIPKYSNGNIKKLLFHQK
Chain of 3',5'-cyclic-AMP phosphodiesterase 4B (Homo sapiens) (Q07343 whole entry, looked up): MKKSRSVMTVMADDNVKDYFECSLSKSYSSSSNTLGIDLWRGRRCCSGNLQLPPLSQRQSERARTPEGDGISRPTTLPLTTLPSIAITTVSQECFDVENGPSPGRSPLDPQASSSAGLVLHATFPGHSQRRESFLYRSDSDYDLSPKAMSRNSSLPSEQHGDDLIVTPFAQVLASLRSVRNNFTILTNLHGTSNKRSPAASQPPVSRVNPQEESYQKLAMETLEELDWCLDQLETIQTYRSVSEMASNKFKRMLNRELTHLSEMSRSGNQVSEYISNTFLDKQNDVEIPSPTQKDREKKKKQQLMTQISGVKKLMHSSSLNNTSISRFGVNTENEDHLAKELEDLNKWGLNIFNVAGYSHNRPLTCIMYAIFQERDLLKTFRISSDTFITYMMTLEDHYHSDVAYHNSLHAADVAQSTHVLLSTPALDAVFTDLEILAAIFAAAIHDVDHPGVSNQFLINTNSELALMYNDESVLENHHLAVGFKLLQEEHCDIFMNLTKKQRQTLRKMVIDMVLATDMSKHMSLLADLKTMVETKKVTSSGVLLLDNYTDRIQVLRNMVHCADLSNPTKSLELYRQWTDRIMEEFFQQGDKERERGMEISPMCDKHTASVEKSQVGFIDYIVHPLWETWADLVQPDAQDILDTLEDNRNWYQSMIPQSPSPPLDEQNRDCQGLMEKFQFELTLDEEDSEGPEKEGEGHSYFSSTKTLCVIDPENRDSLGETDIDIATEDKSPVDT
Chain of Dual specificity protein kinase CLK4 (Homo sapiens) (Q9HAZ1 whole entry, looked up): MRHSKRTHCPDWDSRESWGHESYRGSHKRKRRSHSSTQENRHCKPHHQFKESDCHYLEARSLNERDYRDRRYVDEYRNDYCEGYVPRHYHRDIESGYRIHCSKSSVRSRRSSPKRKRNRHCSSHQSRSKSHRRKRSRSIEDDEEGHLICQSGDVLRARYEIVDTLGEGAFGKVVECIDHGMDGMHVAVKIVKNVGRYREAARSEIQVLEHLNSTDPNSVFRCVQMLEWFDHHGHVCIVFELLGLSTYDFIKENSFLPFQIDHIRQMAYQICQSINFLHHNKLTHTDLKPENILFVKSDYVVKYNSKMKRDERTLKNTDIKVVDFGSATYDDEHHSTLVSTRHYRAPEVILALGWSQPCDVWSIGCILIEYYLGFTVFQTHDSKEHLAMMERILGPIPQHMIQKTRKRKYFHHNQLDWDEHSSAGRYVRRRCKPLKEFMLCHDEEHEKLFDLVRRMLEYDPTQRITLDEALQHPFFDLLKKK
Chain of Cytochrome P450 2C9 (Homo sapiens) (P11712 whole entry, looked up): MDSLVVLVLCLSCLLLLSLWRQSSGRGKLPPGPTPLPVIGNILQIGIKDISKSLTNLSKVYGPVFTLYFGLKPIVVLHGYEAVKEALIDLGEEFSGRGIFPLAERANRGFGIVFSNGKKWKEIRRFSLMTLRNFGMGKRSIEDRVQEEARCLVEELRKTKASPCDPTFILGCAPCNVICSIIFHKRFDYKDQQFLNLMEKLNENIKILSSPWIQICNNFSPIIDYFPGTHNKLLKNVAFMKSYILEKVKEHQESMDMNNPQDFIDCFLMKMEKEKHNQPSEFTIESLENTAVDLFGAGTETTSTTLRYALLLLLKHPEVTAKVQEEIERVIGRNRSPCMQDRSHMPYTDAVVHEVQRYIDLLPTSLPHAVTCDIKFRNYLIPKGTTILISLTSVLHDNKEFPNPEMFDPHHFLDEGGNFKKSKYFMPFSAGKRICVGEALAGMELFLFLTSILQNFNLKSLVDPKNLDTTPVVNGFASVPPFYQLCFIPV

Cc1noc(C)c1-c1nc(N2CCN(C)CC2)c2ccccc2n1
active: Potency [3] 0.316 µM | Potency [9] 15.8 µM | Potency [10] 28.2 µM
inactive: Potency [1] > 11.4 µM | activity change, negative = inhibition [2] 28.9% | activity change, negative = inhibition [4] -5.52% | outcome [5] | Potency [6] > 46 µM | Potency [7] > 46 µM | Potency [8]

Cc1cccc(CNc2ncncc2-c2ccccc2CN(C)C)c1
inactive: Potency [1] > 11.4 µM | activity change, negative = inhibition [2] 1.18% | Potency [6] > 46 µM | Potency [7] > 46 µM | Potency [8] | Potency [11] | Potency [9] | Potency [10] | Potency [12] | Potency [13]

COCCn1c(=O)c(CCc2ccccc2)nc2cnc(OCc3ccccc3)nc21
inactive: activity change, negative = inhibition [2] -21.6% | activity change, negative = inhibition [4] 4.34% | outcome [5] | Potency [6] > 9.22 µM | Potency [7] > 46 µM | Potency [9] | Potency [10] | Potency [12] | Potency [13]

COCCNc1ncnc2ccc(-c3ccccc3OC)cc12
inactive: Potency [1] > 11.4 µM | activity change, negative = inhibition [2] -6.49% | activity change, negative = inhibition [4] 2.23% | outcome [5] | Potency [6] > 46 µM | Potency [7] > 46 µM | Potency [8] | Potency [11] | outcome [14] | Potency [13]
active: Potency [3] 2 µM | Potency [15] 5.01 µM | Potency [9] 15.8 µM | Potency [10] 10 µM

COc1ccc(CNc2cc(-c3cccc(NS(C)(=O)=O)c3)ncn2)c(OC)c1
inactive: Potency [1] > 11.4 µM | activity change, negative = inhibition [4] -10.4% | outcome [5] | Potency [6] > 46 µM | Potency [7] > 46 µM | Potency [8] | Potency [11] | activity change, negative = inhibition [16] 30.9% [at 2.29 µM] | outcome [14] | Potency [9] | Potency [10] | Potency [12] | Potency [13]
active: Potency [3] 15.8 µM | Potency [17] 2.51 µM

COc1ccc(-c2nc3cnc(N4CCN(C)CC4)nc3n(CCc3ccccc3)c2=O)cc1
inactive: Potency [3] | Potency [6] > 9.22 µM | Potency [7] > 46 µM | Potency [8] | Potency [11] | Potency [17] | Potency [9] | Potency [10] | Potency [12] | Potency [13]
active: Potency [18] 3.16 µM

Cn1c(=O)c(-c2ccc(Cl)cc2)nc2cncnc21
inactive: activity change, negative = inhibition [2] -6.64% | activity change, negative = inhibition [4] -0.619% | outcome [5] | Potency [6] > 9.22 µM | Potency [7] > 46 µM | Potency [8] | Potency [11] | Potency [9] | Potency [10] | Potency [12] | Potency [13]
active: Potency [3] 0.0251 µM
